Results: publication PMC4336329 (PLoS ONE, 2015)
Hit rate of the full screen: of about 310,000 compounds, about 14,000 (4.5%) showed an effect of 50% or more. Effects have a minus sign here. The sample holds strong results, similar compounds and a random draw of the others, so the mix is not that of the screen.

Target: human ether-à-go-go-related gene (hERG) potassium channel (human, UniProt Q12809)
Test: primary screen, population patch clamp on CHO cells stably expressing hERG; higher = less effect of the substance
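Further: peak tail current of the secondary pulse compared with the same well before compound.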

human ether-à-go-go-related gene (hERG) potassium channel, sequence (Q12809 whole entry, looked up): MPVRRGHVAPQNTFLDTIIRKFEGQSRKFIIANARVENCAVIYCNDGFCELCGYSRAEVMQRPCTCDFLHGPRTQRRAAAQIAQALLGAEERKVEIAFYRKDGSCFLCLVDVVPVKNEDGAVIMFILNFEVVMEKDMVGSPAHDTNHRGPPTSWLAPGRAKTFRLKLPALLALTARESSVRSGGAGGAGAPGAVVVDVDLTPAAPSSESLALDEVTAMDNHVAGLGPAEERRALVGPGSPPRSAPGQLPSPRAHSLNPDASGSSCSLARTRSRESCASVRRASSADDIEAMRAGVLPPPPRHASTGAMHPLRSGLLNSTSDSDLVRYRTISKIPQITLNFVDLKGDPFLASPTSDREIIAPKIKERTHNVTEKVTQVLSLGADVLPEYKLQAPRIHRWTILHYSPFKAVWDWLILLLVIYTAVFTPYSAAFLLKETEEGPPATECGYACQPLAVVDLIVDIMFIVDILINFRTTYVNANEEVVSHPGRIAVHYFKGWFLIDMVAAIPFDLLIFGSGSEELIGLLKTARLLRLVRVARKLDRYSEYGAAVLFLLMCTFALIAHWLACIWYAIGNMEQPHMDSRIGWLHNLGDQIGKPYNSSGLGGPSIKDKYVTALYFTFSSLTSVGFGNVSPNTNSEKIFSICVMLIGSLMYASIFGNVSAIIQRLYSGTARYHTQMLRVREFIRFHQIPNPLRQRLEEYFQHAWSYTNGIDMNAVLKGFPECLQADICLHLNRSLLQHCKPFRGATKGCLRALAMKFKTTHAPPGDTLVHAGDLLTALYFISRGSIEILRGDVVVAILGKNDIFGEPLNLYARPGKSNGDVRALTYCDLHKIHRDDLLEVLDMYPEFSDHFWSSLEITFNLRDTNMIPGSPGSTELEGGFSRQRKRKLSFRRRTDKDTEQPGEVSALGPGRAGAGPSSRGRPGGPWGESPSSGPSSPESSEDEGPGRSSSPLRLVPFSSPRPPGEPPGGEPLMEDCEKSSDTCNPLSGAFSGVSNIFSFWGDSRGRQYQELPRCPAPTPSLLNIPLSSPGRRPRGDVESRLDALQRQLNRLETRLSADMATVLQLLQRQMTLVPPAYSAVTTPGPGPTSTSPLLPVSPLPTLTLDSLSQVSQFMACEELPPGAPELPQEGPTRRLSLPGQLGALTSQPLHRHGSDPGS

Row | Compound | hERG current change (%, negative = inhibition) at 10uM
1 | CSc1ccc(-c2nc(CSCC(=O)NCCCN3CCCC3=O)c(C)o2)cc1 | -14.4%
2 | O=C(NCc1ccncc1)c1cccc(S(=O)(=O)Nc2ccc(SC(F)F)cc2)c1 | -3.21%
3 | O=C(C1=C[C@H](c2coc3ccccc3c2=O)C[C@H](OCc2ccc(CO)cc2)O1)N1CCN(Cc2ccc3c(c2)OCO3)CC1 | -57.2%
4 | Cc1cccc(OCC(O)CN2CCOCC2)c1.Cl (stereo not drawn) | 10.9%
5 | COc1ccccc1N1CCN(C2CC(=O)N(c3ccc(F)cc3)C2=O)CC1 (stereo not drawn) | 0.313%
6 | CCn1c(SCC(=O)Nc2nnc(C)s2)nnc1-c1ccco1 | -5.98%
7 | COc1ccc(NC(=O)c2ccccc2[N+](=O)[O-])cc1 | 9.48%
8 | COc1ccc(S(=O)(=O)N2CCC(n3cnc4cc(C(F)(F)F)ccc43)CC2)cc1 | -73.1%
9 | COc1ccc(-c2cc(C(=O)O)nc3ccc4ccccc4c23)cc1OC | 12.6%
10 | CCOc1ccc(C(O)(CCC(C)C)C(CN2CCOCC2)c2ccccc2)cc1.Cl (stereo not drawn) | 13.3%
11 | CN1CCN(S(=O)(=O)c2cccc(C(=O)Nc3cc(C(F)(F)F)ccc3N3CCCC3)c2)CC1 | -1.41%
12 | COC(=O)c1ccc(C(c2c(N)n(Cc3ccccc3)c(=O)n(C)c2=O)N2CCOCC2)cc1 (stereo not drawn) | -57.9%
13 | Cc1cc(C)c(OCC(=O)Nc2cccc(NC(=O)c3ccco3)c2)c(Br)c1 | 1.79%
14 | CC1=C(OC(=O)C(C)(C)C)C(C)(C)C(c2ccccc2)OC1=O (stereo not drawn) | -13.4%
15 | Cc1nn(C)c(Cl)c1CN1CCCC(CCC(=O)NCc2ccccc2F)C1 (stereo not drawn) | -27%
16 | CC(=O)N(c1ccc2oc(=O)sc2c1)S(=O)(=O)c1cccc2cccnc12 | 5.98%
17 | CC(=O)c1sc(NC(=O)c2cc(=O)c3ccccc3o2)nc1C | 10.1%
18 | CCOc1ccc(CNC2CCCc3ccccc32)cc1.O=C(O)C(=O)O (stereo not drawn) | -68.1%
19 | COC(=O)c1c(NC(=O)C(C)C)sc2c1CCN(Cc1ccccc1)C2.Cl | -38.4%
20 | Fc1ccc(-n2cc(CNCCc3ccccn3)c(-c3ccccc3Cl)n2)cc1 | -89.9%
21 | COc1ccc(NC(=O)CN2CCC(n3c(C)nc4cc(F)ccc43)CC2)c(OC)c1 | -4.64%
22 | COC(=O)c1cccc(NC(=O)CCNC(=O)c2ccco2)c1 | 18.8%

Row | Compound | hERG current change (%, negative = inhibition) at 10uM
23 | CCCOC(=O)c1ccc(Cl)c(NC(=O)c2ccc(-c3ccccc3)cc2)c1 | -5.63%
24 | O=NNc1nc2ccccc2n1Cc1ccccc1 | -1.83%
25 | COc1ccc(-c2nnc(N3CCCCC3)c3ccccc23)cc1 | -47.3%
26 | C(=C\c1ccccc1)/CSc1nnc(-c2ccccn2)n1Cc1ccco1 | -50.9%
27 | COc1ccc(Br)cc1CN1CCN(C(=O)c2cccc(F)c2)CC1.O=C(O)C(=O)O | -39.2%
28 | CCCCn1c(N)c(N(CC(C)C)C(=O)c2cccc(S(=O)(=O)N3CC(C)OC(C)C3)c2)c(=O)[nH]c1=O (stereo not drawn) | 21.6%
29 | Cc1ccc(NC(=S)N(CCCN2CCCC2)Cc2cccn2Cc2ccc(Cl)cc2)cc1C | 4.72%
30 | COc1ccc(N2CCN(C3CCCN(S(=O)(=O)c4ccccc4)C3)CC2)cc1 (stereo not drawn) | -31.1%
31 | COc1ccc(C(=O)N/N=C(\C)Cn2nc([N+](=O)[O-])cc2C)cc1 | -15.8%
32 | CC(O)[C@H]1CNC(=O)C(=O)N1CCc1cccc(F)c1 (stereo partly drawn) | 21%
33 | O=C(Nc1cccc(C(=O)O)c1)/C(=C\c1ccc2c(c1)OCO2)NC(=O)c1ccc(Br)cc1 | 17.9%
34 | COc1ccc(/C=C(\NC(=O)c2ccc(Cl)cc2)C(=O)NCCCN2CCOCC2)cc1OC | 13.9%
35 | Cc1cc(C(=O)CN2C(=O)CN(C)C2=O)c(C)n1-c1cccc(S(=O)(=O)N2CCOCC2)c1 | -49.8%
36 | Cc1cccc(NC(=O)Cn2cnc3c(oc4ccccc43)c2=O)c1 | 12.5%
37 | CCCNc1c(NS(=O)(=O)c2ccc(C)cc2C)c(=O)oc2ccccc12 | -52.2%
38 | CC(=O)NCC(=O)OC(C)C(=O)Nc1ccc(C(C)=O)cc1 (stereo not drawn) | -10.4%
39 | O=C(NCCc1nnc2ccc(NCc3ccc(F)cc3)nn12)c1ccccc1 | -29%
40 | O=C(CNC(=O)c1ccccc1)OCc1nnc(-c2ccc(Cl)cc2)o1 | -10.4%
41 | C[C@@H](NC(=O)c1[nH]cnc1C(=O)Nc1nccs1)c1ccccc1 | -3.32%
42 | COC(=O)c1ccc(N2CCN(CC(=O)c3ccc(C)cc3)CC2)c([N+](=O)[O-])c1 | -65%
43 | CCOC(=O)N1CCN(C(=O)C2CCCN(Cc3nc(-c4ccc(Cl)cc4)oc3C)C2)CC1 (stereo not drawn) | -70.9%
44 | COc1cc(/C=C/C(=O)OCC(=O)NCc2ccco2)ccc1OC(F)F | 6.87%

Row | Compound | hERG current change (%, negative = inhibition) at 10uM
45 | CC(=O)Nc1sc2c(c1C(=O)N1CCOCC1)CCCCC2 | 17.9%
46 | Cc1ccc(CNC(=O)c2ccc(N3CCc4ccccc43)c([N+](=O)[O-])c2)cc1 | 3.31%
47 | CNCC(O)CN1CCN(c2ccccc2OC)CC1.Cl (stereo not drawn) | 12.7%
48 | CCc1ccc2[nH]c3nc(N/N=C/c4ccc(O)cc4O)nnc3c2c1 | 3.31%
49 | O=S(=O)(NN=C1CCCCCCC1)c1ccc(Br)cc1 | 4.3%
50 | O=C(CSc1ccc([N+](=O)[O-])cc1)Nc1cccc(S(=O)(=O)Nc2ccccc2F)c1 | -74.4%
51 | CCOC(=O)c1sc2nc(CSc3ccccc3)nc(NCCN(C)C)c2c1C | -17.4%
52 | COc1cc(/C=N\NC(=O)c2ccc(Cn3cc(Br)c([N+](=O)[O-])n3)o2)cc(OC)c1O | -11.9%
53 | COc1ccc(-n2c(SCC(=O)Nc3ccc4c(c3)OCO4)nc3c(c2=O)SCC3)cc1 | -10.9%
54 | CC1CCCCN1S(=O)(=O)c1ccc2[nH]c(=O)cc(C(=O)NCCCN3CCCCCC3)c2c1 (stereo not drawn) | 17%
55 | Cc1ccccc1C(=O)N1CCN(c2ccc([N+](=O)[O-])c(NCc3cccnc3)c2)CC1 | -27%
56 | CSCCC(=O)N(C)CC1CCN(CCc2cccc(C(F)(F)F)c2)CC1 | -64.3%
57 | CCN(CC)CCSc1nnc(Nc2ccccc2)n1-c1ccccc1 | -75.9%
58 | CCOC(=O)c1oc2ccc(OC)cc2c1NC(=O)CN1CCN(C)CC1.Cl | -5.54%
59 | Cc1cc(OC(C)C)nc(NCc2ccccc2)n1 | -3.54%
60 | CCn1c(=O)c(C(=O)CN(C)Cc2cccc(OC)c2OC)c(N)n(Cc2ccccc2)c1=O | -50.3%
61 | N/C(Cc1ccc([N+](=O)[O-])cc1)=N\OC(=O)CC1CCCCC1 | -68.5%
62 | Cc1cc(C)n(CC(O)Cn2c3ccc(Br)cc3c3cc(Br)ccc32)c(=O)n1 (stereo not drawn) | 19.5%
63 | CSc1cccc(CN2CCN(CCc3ccccc3)C(CCO)C2)c1 (stereo not drawn) | -80.4%
64 | CC(C)N1CCC(N2CCN(Cc3cnc(-c4ccccc4)s3)CC2CCO)CC1 (stereo not drawn) | -15.6%
65 | O=C(CSc1nc2ccccc2c(=O)n1CCCO)NCc1ccccc1 | -41.5%
66 | Cc1cccc(C2N(c3ccc(F)cc3)C(=O)C3CCCN32)c1 (stereo not drawn) | -12.3%

Row | Compound | hERG current change (%, negative = inhibition) at 10uM
67 | O=C(CSc1ccccc1)N(c1ccc(Br)cc1)c1nccs1 | 10.8%
68 | CC[C@H](C)[C@@H](C(=O)N1CCNCC1)n1cc([C@@H](N)CC(C)C)nn1.Cl | 11.9%
69 | Cc1nnc(C)n1/N=C/c1ccc(-c2ccccc2Cl)o1 | -11.3%
70 | CN(C)c1nc(NCc2ccccc2)nc(N/N=C/c2ccc(Br)cc2)n1 | 13.3%
71 | O=C(c1ccc(C(F)(F)F)cc1)C1CCCN(C(=O)CCc2ccncc2)C1 (stereo not drawn) | -59.4%
72 | CC(C)n1c(SCC(=O)Nc2ccc(F)cc2)nnc1C1CC1 | -50.1%
73 | COc1ccc(C(=O)N2CCN=C2SC)cc1 | 1.04%
74 | NC(=O)C1CCCN(Cc2ccc(Cl)cc2)C1 (stereo not drawn) | 0.421%
75 | Nc1nc(CN2CCC(Cc3ccccc3)CC2)nc(Nc2ccccc2)n1 | -82%
76 | CC(=O)N(C)C1(c2nnnn2CCOC(=O)Nc2cccc3ccccc23)CCCC1 | 0.969%
77 | COc1ccc(Cn2nnc3c(=O)[nH]c(C4CCCN(C(=O)c5ccccc5)C4)nc32)cc1 (stereo not drawn) | -22.5%
78 | CCCC(NC(=O)COc1cc2c(c3oc(=O)cc(C)c13)CCC(C)(C)O2)C(=O)O (stereo not drawn) | 18.4%
79 | Cc1cc(C)c(NC(=O)CN(C)CC(=O)N(C)CC(=O)Nc2c(Cl)cccc2Cl)c(C)c1 | 9.65%
80 | O=C(O)C1OC(C(=O)O)C2C1C(F)(F)C2(F)F (stereo not drawn) | 14.3%
81 | COc1cc(C2N(c3ccccc3)CCN2c2ccccc2)ccc1OC(C)=O | -1.36%
82 | CCOC(=O)c1ccccc1NC(=O)COC(=O)CCC(=O)c1ccccc1 | 16.3%
83 | COc1ccc(C2C(C(=O)c3ccc(C)o3)=C(O)C(=O)N2Cc2ccco2)cc1OC (stereo not drawn) | 21%
84 | COc1ccccc1N1CCN(c2ncc(C(=O)N3CCN(c4cccc(Cl)c4)CC3)c3ccccc23)CC1 | -10.7%
85 | Cc1cc(C)nc(N2CCC(C(=O)NCc3ccco3)CC2)n1 | -1.73%
86 | COCCCNC(=O)CCc1nc2cccnc2n1Cc1ccc(OC)cc1 | 10.8%
87 | CC1(C)c2[nH]c3ccccc3c2C[C@@H]2C(=O)N(Cc3ccccc3Cl)C(=O)N21 | 15.4%
